ELG1 genotoxic = qHTS screen for small molecules that induce genotoxicity in human embryonic kidney (HEK293T) cells expressing luciferase-tagged ELG1; HEK293T ELG1-luciferase reporter, luminescence, 16 h; Potency, µM (series often up to 46 µM), for the others: at the top dose activity change, positive = activation, usual class: activators; actives 1.3% (n = 330,000); AID 504466, 2011; note: % of control where 0% means no effect; nearly all actives have a fitted effect of over 60% in size
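Quantitative HTS format in 1536-well plates. HEK293T ELG1-luciferase reporter cells receive test compound and are incubated 16 hr at 37 °C, 5% CO2; ONE-Glo added, 30 min room temperature, then luminescence read.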
NPC1 prom act = qHTS Assay for NPC1 Promoter Activators | Huh7 NPC1 promoter luciferase reporter, 24 h | actives 2.4% (n = 320,000) | Potency, µM (top dose mostly 9.22 µM), without a hit: at the top dose activation, most hits filed as activators; note: % of control where 0% means no effect; nearly all actives have a fitted effect of over 60% in size
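Cells: Huh7 expressing luciferase under the NPC1 promoter, 1500/well. Seeded 2 h, compound added, incubated 24 h at 37 °C. Luciferase reagent, 10 min ambient, then luminescence.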
Luc counter = Counterscreen for Luciferase (Kinase-Glo TM) Inhibition | Luciferin 4-monooxygenase (Photuris pensylvanica), Q27757 | Potency, µM (highest dose often 38.3 µM), for inactives: top-dose activity change, negative = inhibition, actives largely listed as inhibitors | AID 1379, 2008 | Kinase-Glo luciferase, ATP luminescence, 8 min | actives 0.28% (n = 200,000); note: % is set by controls: 0 for no effect and ±100 for the full control effect; nearly all actives have a fitted effect of over 60% in size
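Inhibition of Kinase-Glo luciferase light generation was assessed at 10 uM ATP in pH 7.2 imidazole buffer, with luminescence measured after eight minutes at ambient temperature.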
SMN2 splice enh = qHTS Assay for Enhancers of SMN2 Splice Variant Expression; Potency, µM (doses to about 46.1 µM), for inactives: at the top dose activity change, positive = activation, hits mostly activators; HEK293 SMN2-luciferase splicing reporter, luminescence, 30-36 h; actives 2.8% (n = 210,000); note: % of control where 0% means no effect; nearly all actives have a fitted effect of over 55% in size
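HEK293 cells carry an SMN2 […]–luciferase reporter in which exon 7 inclusion puts luciferase in frame. Cells were plated 10-12 h before compound addition, then incubated 30-36 h at 37C. ONE-Glo luminescence was read; sodium butyrate at 4.5 mM final served as control.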
Rab9 prom act = qHTS Assay for Rab9 Promoter Activators; AID 485297, 2010; Huh7 Rab9 promoter-luciferase reporter, luminescence, 24 h; Potency, µM (titrated, usually from 9.22 µM), for inactives: at the top dose activation, negative = inhibition, hits mostly activators; actives 2.8% (n = 320,000); note: % of control where 0% means no effect; nearly all actives have a fitted effect of over 60% in size
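Huh7 cells stably carrying a Rab9 promoter-luciferase reporter, 1500 cells per well in OP-MEM I with 10% FBS, treated with compound 24 hours at 37C. Luciferase activity read by luminescence after 10 minutes with Amplite reagent.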
FLuc modulator = qHTS profiling assay for firefly luciferase inhibitor/activator using purifed enzyme and Km concentrations of substrates (counterscreen for miR-21 project); Potency, µM (series often up to 57.5 µM), without a hit: at the top dose activity change, negative = inhibition, usual class: inhibitors; actives 6.9% (n = 360,000); Luciferin 4-monooxygenase (Photinus pyralis), P08659; purified FLuc, Km substrates, luminescence inhibition; AID 588342, 2011;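 note: plate controls were vehicle for no effect and reference inhibitor for full effect; nearly all actives have a fitted effect of over 55% in size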
Target sequence (P08659 whole entry, looked up): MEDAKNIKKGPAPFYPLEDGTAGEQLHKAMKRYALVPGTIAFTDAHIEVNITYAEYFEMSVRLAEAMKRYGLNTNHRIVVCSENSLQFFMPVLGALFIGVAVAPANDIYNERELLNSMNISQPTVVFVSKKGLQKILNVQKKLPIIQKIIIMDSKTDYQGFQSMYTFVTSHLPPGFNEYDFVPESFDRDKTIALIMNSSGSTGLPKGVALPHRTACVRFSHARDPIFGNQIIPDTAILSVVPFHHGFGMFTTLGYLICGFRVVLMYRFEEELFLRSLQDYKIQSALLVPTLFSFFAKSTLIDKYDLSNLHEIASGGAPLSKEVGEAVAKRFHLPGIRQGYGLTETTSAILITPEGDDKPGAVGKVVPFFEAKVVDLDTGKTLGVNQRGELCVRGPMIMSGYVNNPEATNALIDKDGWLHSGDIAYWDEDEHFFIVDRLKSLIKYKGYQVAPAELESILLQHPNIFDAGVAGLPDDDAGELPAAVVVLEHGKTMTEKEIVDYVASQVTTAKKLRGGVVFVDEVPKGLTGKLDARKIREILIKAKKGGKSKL
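Purified P. pyralis luciferase (10nM final) with 10uM D-luciferin and 10uM ATP (Km levels) in 50mM Tris acetate pH 7.5, 10mM Mg acetate, 0.01% Tween-20, 0.05% BSA; qHTS 6-point titration, ~60 µM downward; luminescence read.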
Numbers without * were called inactive; [ ] = dose if it differs, or a comment. Most compounds without a hit are left out; they make up all but 7.4% or so of the library. Calls come from the whole dose curve; as a rule, active = well fitted curve in the direction sought with a large enough effect; inconclusive = small, poorly fitted or top-dose-only effect, or another doubt; inactive = no such curve, though single readings can be large; an effect the other way counts as inactive or inconclusive. Potency is the fitted concentration of half-maximal effect.

What do the screens show for `CCOC(=O)c1c(-c2ccccc2)nc2c(C)cccn12`?
ELG1 genotoxic: -8%; NPC1 prom act: -4%; Luc counter: -3%; SMN2 splice enh: -12%; Rab9 prom act: 1%; FLuc modulator: inconclusive

What do the screens show for `Fc1cccc(NCc2ccccc2-c2nnc(-c3ccccc3Cl)o2)c1`?
SMN2 splice enh: 1%; FLuc modulator: inconclusive

Results for CCC1(c2ccc(Cl)cc2)NC(=O)N(CC(=O)N2CCN(C(=O)c3ccco3)CC2)C1=O (configuration not stated) ?
ELG1 genotoxic: -1%

What do the screens show for `[O-]/[N+](=C/c1ccc(F)cc1)c1ccc(Cl)cc1`?
ELG1 genotoxic: 16µM*; NPC1 prom act: inconclusive; Luc counter: -4%; SMN2 splice enh: 11%; Rab9 prom act: 18%; FLuc modulator: 4.8µM*

What do the screens show for `COc1ccc([N+](=O)[O-])cc1NC(=O)C(C)OC(=O)Cn1[nH]c(=O)c2ccccc2c1=O` (configuration not stated)?
ELG1 genotoxic: -5%; NPC1 prom act: 1%; Rab9 prom act: -7%; FLuc modulator: 0%

Results for Cc1cc(C)nc(NC(=O)c2ccc(Cl)cc2[N+](=O)[O-])c1 ?
ELG1 genotoxic: 1%; NPC1 prom act: 4%; Luc counter: 2%; SMN2 splice enh: 11%; Rab9 prom act: 0%; FLuc modulator: -5%

What do the screens show for `COc1ccc(/C=C(\C#N)C(=O)OCC(=O)NC(C)c2ccccc2)cc1` (configuration not stated)?
ELG1 genotoxic: 1%; NPC1 prom act: -2%; Luc counter: -2%; SMN2 splice enh: 3%; Rab9 prom act: 3%; FLuc modulator: -2%

Results for CCCc1cc(C(=O)NNC(=S)Nc2cccc(C)c2)cs1 ?
ELG1 genotoxic: 9%; NPC1 prom act: inconclusive; Luc counter: -4%; SMN2 splice enh: 5.6µM*; Rab9 prom act: 2.5µM*; FLuc modulator: 11µM*

What do the screens show for `CC(C)Oc1ccc(/C(O)=C2/C(=O)C(=O)N(CCN(C)C)C2c2ccco2)cc1` (configuration not stated)?
ELG1 genotoxic: inconclusive; NPC1 prom act: 25%; Luc counter: 2%; SMN2 splice enh: 28%; Rab9 prom act: inconclusive; FLuc modulator: 21µM*

Results for COc1ccc(-c2nc(C#N)c(NCCc3ccccc3)o2)cc1OC ?
ELG1 genotoxic: 8.2µM*; NPC1 prom act: inconclusive; Luc counter: -8%; SMN2 splice enh: 16µM*; Rab9 prom act: inconclusive; FLuc modulator: 6.7µM*

Results for COC(=O)c1cc(NC(=O)c2c(F)c(F)c(F)c(F)c2F)cc(C(=O)OC)c1 ?
ELG1 genotoxic: 0%; NPC1 prom act: -1%; Luc counter: -4%; SMN2 splice enh: 11%; Rab9 prom act: -3%; FLuc modulator: -1%

Results for CC(/C=C1\SC(=S)N(CCC(=O)Nc2ccccc2O)C1=O)=C\c1ccccc1 ?
ELG1 genotoxic: -2%; NPC1 prom act: 6%; Rab9 prom act: 7%; FLuc modulator: 2%

Results for O=C(NC1CCCC1)c1ccc2nc(-c3ccco3)c(-c3ccco3)nc2c1 ?
ELG1 genotoxic: -4%; NPC1 prom act: 0%; Rab9 prom act: 7%; FLuc modulator: 13µM*

How did O=C(CSc1nnc(SCc2ccc(Cl)cc2)s1)N/N=C/c1c[nH]c2ccccc12 do in these assays?
ELG1 genotoxic: 10%; NPC1 prom act: 7%; Luc counter: -6%; SMN2 splice enh: -22%; Rab9 prom act: -3%; FLuc modulator: -5%

How did CC[C@@H]1Cn2c(c3nc(-c4cc(Cl)cc(Cl)c4Cl)nc-3n(C)c2=O)N1 do in these assays?
Luc counter: -2%[39.9 µM]

What do the screens show for `COCCCC1CCN(C(=O)C2CCC(=O)N(Cc3ccccc3F)C2)CC1` (configuration not stated)?
ELG1 genotoxic: 3%; NPC1 prom act: 3%; Rab9 prom act: 0%; FLuc modulator: 2%

Results for CN1c2ccccc2C(=O)/C(=C\Nc2ccc(F)cc2F)S1(=O)=O ?
ELG1 genotoxic: 0%; NPC1 prom act: 2%; Rab9 prom act: -1%; FLuc modulator: 2.4µM*

What do the screens show for `Oc1ccc(N=C/C=C/c2ccc(Br)cc2)cc1-c1nc2ccccc2s1`?
ELG1 genotoxic: inconclusive; NPC1 prom act: 3.2µM*; Luc counter: -6%; SMN2 splice enh: -1%[1.84 µM]; Rab9 prom act: inconclusive; FLuc modulator: 7.6µM*

Results for CC(=O)c1ccccc1NC(=O)c1ccc2c(c1)NC(=O)C(C)S2 (configuration not stated) ?
ELG1 genotoxic: inconclusive; NPC1 prom act: inconclusive; Rab9 prom act: inconclusive; FLuc modulator: 15µM*

Results for CCOC(=O)c1ccc(NC(=O)C2=C(C)C(=O)OC23CCCCCC3)cc1 ?
FLuc modulator: 1%

Results for CN(C)c1ccc(/C=C(\Cl)c2nc3ccccc3s2)cc1 ?
ELG1 genotoxic: inconclusive; NPC1 prom act: 2.5µM*; Luc counter: 13µM*; SMN2 splice enh: -111%; Rab9 prom act: 1µM*; FLuc modulator: 1.2µM*

How did O=C(CCC(=O)c1ccc(Oc2ccccc2)cc1)Nc1ccc(C(=O)O)cc1 do in these assays?
ELG1 genotoxic: 0%; NPC1 prom act: -1%; Rab9 prom act: 0%; FLuc modulator: 19µM*

Results for Cc1ccc(SCCN2CCC(C)CCC2=O)cc1 (configuration not stated) ?
ELG1 genotoxic: inconclusive; NPC1 prom act: 4µM*; Rab9 prom act: inconclusive; FLuc modulator: 19µM*

How did COc1ccc2oc(C(=O)Nc3ccccn3)c(C)c2c1 do in these assays?
ELG1 genotoxic: inconclusive; NPC1 prom act: inconclusive; Rab9 prom act: 4µM*; FLuc modulator: 0.6µM*

Results for COc1ccc(/C=N\Nc2ncc(F)c(N3CCOCC3)n2)cc1OC ?
ELG1 genotoxic: -8%; NPC1 prom act: -2%; Rab9 prom act: 12%; FLuc modulator: 11µM*

What do the screens show for `NC(=O)[C@H]1CC2(CC(c3cccc(NC(=O)COc4ccc(Cl)cc4)c3)=NO2)CN1C(=O)c1ccccc1C(=O)c1ccccc1` (some centres not stated)?
ELG1 genotoxic: -11%; NPC1 prom act: -3%; Rab9 prom act: -4%; FLuc modulator: inconclusive

What do the screens show for `Cc1ccc(N=Nc2ccc(O)c3ncccc23)cc1`?
ELG1 genotoxic: inconclusive; NPC1 prom act: 13%; Luc counter: -7%; SMN2 splice enh: -91%; Rab9 prom act: -2%; FLuc modulator: 3%

How did O=C(O/N=C1\CCS(=O)(=O)c2sccc21)c1ccccc1 do in these assays?
ELG1 genotoxic: 2%; NPC1 prom act: -6%; Luc counter: -28%; SMN2 splice enh: -11%; Rab9 prom act: 0%; FLuc modulator: 2.7µM*
